Shown are actives, neighbours in structure and some others; about 10% of the full set was active somewhere.
BAZ2B inh = blocks human BAZ2B; AID 504333; AlphaScreen BAZ2B-H3K14Ac peptide displacement; Potency, µM (top dose mostly 114 µM), inactives show at the top dose activity change, negative = inhibition, hits mostly inhibitors; Q9UIF8; 360,000 compounds, 4.4% hits; also: % is scaled to controls: 0 for no effect and ±100 for the full control effect; nearly all actives have a fitted effect of over 60% in size
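Multi-concentration screen (max 110 uM) measuring displacement of acetylated histone H3 peptide from BAZ2B by AlphaScreen, using 50 nM protein, 50 nM peptide and 10 ug/mL streptavidin donor plus Ni-chelate acceptor beads.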
GLS inh = blocks human kidney-isoform glutaminase activity; O94925; GLS enzymatic activity, qHTS titration; Potency, µM (top dose mostly 45.5 µM), inactives show at the top dose activity change, negative = inhibition, usual class: inhibitors; 410,000 compounds, 0.21% hits; AID 624170; also: % is scaled to controls: 0 for no effect and ±100 for the full control effect
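Read-out is an Amplex red fluorescence increase coupled through glutamate oxidase and HRP, measured before and after 30 min room-temperature incubation. hKGA is in 45 mM KH2PO4 (pH 8.2) with 0.02% Tween-20; glutamine added as 1mM solution.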
G9a inh = inhibitors of human histone lysine methyltransferase G9a | AID 504332 | G9a H3K9 monomethylation, AlphaScreen, 2 h | 350,000 compounds, 8.8% hits | Q96KQ7 | Potency, µM (highest dose often 102 µM), for the others: at the highest dose activity, negative = inhibition, hits mostly inhibitors; also: % is scaled to controls: 0 for no effect and ±100 for the full control effect; nearly all actives have a fitted effect of over 75% in size
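Quantitative HTS format: methyltransferase activity on a biotin-tagged H3K9 peptide is measured by AlphaScreen, using a rabbit anti-monomethyl-H3K9 antibody with streptavidin donor and anti-IgG acceptor beads. Final levels are 20 nM enzyme, 500 nM peptide, 20 uM SAM; 2 h RT.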
JMJD2A Tudor inh = blocks the human JMJD2A Tudor domain. O75164. AlphaScreen JMJD2A-Tudor / H3K4me3 peptide binding. Potency, µM (top dose mostly 114 µM), for the others: at the top dose activity change, negative = inhibition, most hits filed as inhibitors. 390,000 compounds, 4.4% hits. AID 504339; also: % is scaled to controls: 0 for no effect and ±100 for the full control effect; nearly all actives have a fitted effect of over 50% in size
Target sequence (O75164 whole entry, looked up, the tested form may be a part): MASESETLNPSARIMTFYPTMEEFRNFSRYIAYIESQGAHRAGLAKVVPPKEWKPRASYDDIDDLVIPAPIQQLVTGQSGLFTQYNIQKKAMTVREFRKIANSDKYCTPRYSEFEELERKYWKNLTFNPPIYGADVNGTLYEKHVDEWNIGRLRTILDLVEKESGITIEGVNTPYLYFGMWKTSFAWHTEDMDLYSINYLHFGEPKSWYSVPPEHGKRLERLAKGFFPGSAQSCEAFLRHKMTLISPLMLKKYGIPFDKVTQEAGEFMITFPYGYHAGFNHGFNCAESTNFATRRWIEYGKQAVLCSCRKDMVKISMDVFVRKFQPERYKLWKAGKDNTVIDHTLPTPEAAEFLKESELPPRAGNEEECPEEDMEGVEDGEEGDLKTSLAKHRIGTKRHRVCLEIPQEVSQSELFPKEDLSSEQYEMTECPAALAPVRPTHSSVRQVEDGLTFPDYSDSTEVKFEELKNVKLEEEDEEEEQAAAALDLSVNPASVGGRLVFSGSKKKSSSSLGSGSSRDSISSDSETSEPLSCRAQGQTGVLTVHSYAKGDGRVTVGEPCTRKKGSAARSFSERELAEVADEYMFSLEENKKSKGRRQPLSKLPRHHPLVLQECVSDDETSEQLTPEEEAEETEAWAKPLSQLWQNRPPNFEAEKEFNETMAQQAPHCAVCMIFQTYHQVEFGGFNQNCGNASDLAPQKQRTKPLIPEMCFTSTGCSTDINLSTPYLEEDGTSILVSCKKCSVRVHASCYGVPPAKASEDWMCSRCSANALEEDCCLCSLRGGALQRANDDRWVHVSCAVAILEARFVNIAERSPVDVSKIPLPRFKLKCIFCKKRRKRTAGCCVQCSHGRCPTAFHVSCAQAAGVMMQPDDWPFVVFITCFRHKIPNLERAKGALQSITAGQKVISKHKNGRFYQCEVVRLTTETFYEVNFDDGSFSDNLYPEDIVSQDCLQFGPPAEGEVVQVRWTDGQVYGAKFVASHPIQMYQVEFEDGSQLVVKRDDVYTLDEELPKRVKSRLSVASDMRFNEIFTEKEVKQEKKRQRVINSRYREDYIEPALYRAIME
HP1b chromo inh = inhibitors of HP1-beta chromodomain binding to methylated histone tails. P83916. AlphaScreen HP1-beta / biotin-H3K9me3 peptide binding. Potency, µM (series often up to 114 µM), for the others: top-dose activity change, negative = inhibition, hits mostly inhibitors. 390,000 compounds, 0.56% hits; also: nearly all actives have a fitted effect of over 70% in size
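AlphaScreen: HP1-beta (50 nM) preformed 30 min with biotin-H3(1-18)K9me3 peptide (50 nM) in PBS pH 7.4, 0.01% Tween-20. Compound added for 30 min at RT, then streptavidin donor/nickel chelate acceptor beads (10 ug/mL) for 30 min.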
* = called active by the depositor; ? = inconclusive; · = no result shown; ! = not active in a repeat; [ ] = remark or other dose. Calls follow the shape of the dose curve; as a rule, active = well fitted curve in the direction sought with a large enough effect; inconclusive = small, poorly fitted or top-dose-only effect, or another doubt; inactive = no such curve, though single readings can be large; an effect the other way counts as inactive or inconclusive. Potency is read from the fitted curve at half-maximal effect.

SMILES | BAZ2B inh | GLS inh | G9a inh | JMJD2A Tudor inh | HP1b chromo inh
CCN(CC)c1ccc(/C=N/N2CCN(Cc3ccc(Cl)cc3)CC2)c(O)c1 | 3.55µM* | 18.9% | 10µM* | ? | ?
Cn1c(N)c(C#N)c2c(c1=S)CSC(C)(C)C2 | -10.4% | 23.7% | 25.1µM* | 79.4µM* | 5.0%
Cc1ccc(NC(=O)CSc2nnc(-c3ccccc3Br)o2)cc1C | -4.7% | 0.0% | 10µM* | -16.8% | 14.5%
CO[C@@]1(NC(=O)Cc2cccs2)C(=O)N2C(C(=O)O)=C(COC(N)=O)CS[C@@H]21 | 50.1µM* | 11.2µM*! | ? | 56.2µM* | 13.8%
CN1C(=O)C(N=Nc2ccc([N+](=O)[O-])cc2)SC1=S (stereo unspecified) | · | 4.7% | · | 22.4µM* | ?
Cc1ccccc1C(=O)NC(=S)Nc1ccccc1N1CCCC1 | 25.1µM* | 28.5% | 20µM* | 25.1µM* | ?
O/N=C/c1cc(Br)ccc1OCc1ccc(F)cc1 | · | 13.1% | · | -35.1% | 15.3%
CN1CCN(c2ccc(-c3cccc(NC(=O)COc4ccccc4)c3)nn2)CC1 | 7.7% | -0.4% | ? | -13.1% | 15.2%
O=CNc1cc(-c2cccc(F)c2)cn2c(-c3ccc(F)c(Cl)c3)cnc12 | · | -10.9% | · | · | ·
CC(C)NC(=O)C1(C)CCCCN1Cc1ccc(OCc2ccccc2)cc1 (stereo unspecified) | · | -4.8% | · | · | ·
COC(=O)C1Cc2c([nH]c3ccccc23)CN1 (stereo unspecified) | -31.6% | 11.5% | 39.8µM* | -29.5% | 23.3%
C#CCOCCOCCOCCNc1nc(N2CCN(C(=O)[C@H](C)n3cc(CCCN=C(N)N)nn3)CC2)nc(N2CCN(C(=O)[C@H](Cc3ccc(O)cc3)n3cc(CCO)nn3)CC2)n1 | ? | · | 31.6µM* | · | ·
O=C(NC1CC1)c1ccc2nc(-c3ccco3)c(-c3ccco3)nc2c1 | · | · | · | 20µM* | 22.4µM*
CC1(C(=O)NS(=O)(=O)c2ccc(Cl)cc2)CCN1C(=O)C/C=C/c1ccccc1 (stereo unspecified) | · | 7.2% | · | · | ·
CCOc1cc(CNCCN2CCOCC2)ccc1OCc1ccccc1Cl | -17.7% | 4.7% | 50.1µM* | -17.9% | 12.4%
Clc1ccc(-c2nnc3sc(-c4ccccn4)nn23)cc1 | 11.8% | · | -7.1%[2.33 µM] | · | ·
COc1ccc(N2CCN(CCCNC(=O)CC3Oc4ccc(C)cc4NC3=O)CC2)cc1 (stereo unspecified) | ? | 33.2% | 35.5µM* | ? | -8.6%
S=c1[nH]nc(-c2cccnc2)n1Cc1ccccc1 | -4.9% | -8.4% | 1.26µM* | 8.91µM* | 11.1%
O=S(=O)(NC1CCCC1)c1ccc(F)cc1F | · | -1.4% | · | · | ·
COc1ccc(NC(=S)Nc2cccc(C(C)=O)c2)cc1OC | ? | 15.8% | ? | -15.9% | -4.7%
COc1ccccc1NC(=S)NNC(=O)c1ccc(Cl)cc1Cl | 8.6% | 28.7% | 20µM* | -18.1% | 14.4%
CN(C)c1ccc(CNC(=O)CCNS(=O)(=O)c2cc(Br)cnc2N)cc1 | -31.9% | 4.4% | 35.5µM* | 31.6µM* | 0.0%
CCN(CC)CCn1c(SCC(=O)Nc2ccc(F)cc2)nc2c(sc3ccccc32)c1=O | -15.4% | · | 35.5µM* | · | ·
COCc1cc(C)nc(SCC(=O)Oc2ccccc2)c1C#N | 115.7% | 5.1% | 70.6% | 11.3% | 33.5%
CCN(c1ccccc1)S(=O)(=O)c1ccc(NC(=O)c2nc(S(C)(=O)=O)ncc2Cl)cc1 | -33.1% | 2.6% | 31.6µM* | ? | 3.7%
O=C(CCc1ccccc1Cl)NC1CCCN(c2ccc(C(F)(F)F)cn2)C1 (stereo unspecified) | 0.5% | -0.2% | 27.1%[59 µM] | -6.9% | 32.1%
O=C(c1ccco1)N1CCN(C(=O)c2cccc3c2C(=O)N(Cc2cccnc2)C3)CC1 | 22.7% | 0.9% | ? | -12.7% | 25.7%

From PubChem BioAssay
